# Assay outcomes (PubChem)
# VP16 counter – VP16 counterscreen qHTS for inhibitors of ROR gamma transcriptional activity; 310,000 tested, 3.5% active; Potency, µM (series often up to 53.6 µM), without a hit: at the highest dose activity, negative = inhibition, hits mostly inhibitors; Drosophila S2 Gal4-VP16 UAS-luciferase, luminescence, 20 h;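 note: Gal4-VP16 expression switched on by copper sulfate through the metallothionein promoter; % is set by controls: 0 for no effect and ±100 for the full control effect; nearly all actives have a fitted effect of over 50% in size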
# RORg inh – qHTS for inhibitors of ROR gamma transcriptional activity; Potency, µM (doses to about 53.6 µM), for the others: at the top dose activity change, negative = inhibition, hits mostly inhibitors; AID 2551, 2010; Drosophila S2 Gal4-RORgamma UAS-luciferase reporter, 20 h; 310,000 tested, 5.4% active; note: % is set by controls: 0 for no effect and ±100 for the full control effect; nearly all actives have a fitted effect of over 60% in size
# Target sequence (P51450 whole entry, looked up, the tested form may be a part): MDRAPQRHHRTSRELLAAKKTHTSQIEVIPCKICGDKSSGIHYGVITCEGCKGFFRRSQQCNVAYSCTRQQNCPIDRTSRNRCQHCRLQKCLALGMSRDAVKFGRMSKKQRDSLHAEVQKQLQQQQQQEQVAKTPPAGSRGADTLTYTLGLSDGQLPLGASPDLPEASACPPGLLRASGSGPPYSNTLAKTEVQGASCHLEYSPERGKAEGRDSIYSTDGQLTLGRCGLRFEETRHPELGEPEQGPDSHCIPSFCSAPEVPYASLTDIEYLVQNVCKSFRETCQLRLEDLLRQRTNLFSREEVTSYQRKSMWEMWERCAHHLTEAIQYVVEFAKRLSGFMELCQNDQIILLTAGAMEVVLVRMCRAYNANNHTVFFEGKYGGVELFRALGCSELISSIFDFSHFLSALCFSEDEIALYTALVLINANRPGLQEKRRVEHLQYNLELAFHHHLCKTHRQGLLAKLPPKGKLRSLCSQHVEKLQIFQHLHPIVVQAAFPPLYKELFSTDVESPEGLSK
#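 Stable Schneider cell line, Gal4 DNA-binding domain fused to ROR gamma, UAS-luciferase. Cmpd 1 hr RT → CuSO4 700 uM final → 20 hr RT → luciferase reagent 10 min → luminescence.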
# Integrin act MD – qHTS for Activators of Integrin-Mediated Alleviation for Muscular Dystrophy; alpha7betagal myoblasts, beta-gal FDG fluorescence, 48 h; Potency, µM (series often up to 38.3 µM), for inactives: top-dose activation, most hits filed as activators; 350,000 tested, 0.064% active;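 note: 100% = response of the positive control SU9516; nearly all actives have a fitted effect of over 60% in size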
#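 alpha7betagal+/- myoblasts (passage 13, 250/well) treated 48 h at 37C with compounds at 1:260 dilution of DMSO stock. Lysed, then beta-galactosidase activity read as FDG fluorescence (ex 480/em 540) after 30 min, with pre-read for autofluorescence.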
# uPA generation – qHTS for Inhibitors of Cell Surface uPA Generation. AID 540303, 2011. Potency, µM (series often up to 38.3 µM), without a hit: top-dose activity change, negative = inhibition, usual class: inhibitors. 330,000 tested, 0.31% active. cell surface uPA generation assay, qHTS; active = well fitted inhibition curve with a large enough effect; inconclusive = small, poorly fitted or top-dose-only effect; inactive = no such curve, though single readings can be large or run the other way; tested in mouse RAW 264.7 cells; note: % is set by controls: 0 for no effect and ±100 for the full control effect; nearly all actives have a fitted effect of over 55% in size
# BCR signal inh – qHTS Assay to Find Inhibitors of Chronic Active B-Cell Receptor Signaling; ABC-DLBCL IkBa-CBG/CBR reporter, luminescence ratio, 4 h; Potency, µM (highest dose often 46.1 µM), for the others: top-dose activity change, negative = inhibition, actives largely listed as inhibitors; 340,000 tested, 0.05% active; AID 493014, 2011; active = well fitted inhibition curve with a large enough effect in the signal ratio, with a control signal flat, not every such curve was filed as active; inconclusive = small, poorly fitted or top-dose-only effect, or effect the other way, or a change in a side signal; the % refers to the signal ratio;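 note: plate controls were basal doxycycline-induced cells for no effect and cells given 10 µM MG132 for full effect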
#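 Doxycycline induced both beetle luciferases in TMD8 lymphoma cells; IKK-driven degradation limits the IkappaBalpha-fused green signal, while red luminescence normalises for cell number and nonspecific effects. Compounds tested up to 46 uM, 4 hrs.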
# Mito fusion yeast – qHTS Assay for Small Molecule Inhibitors of Mitochondrial Division or Activators of Mitochondrial Fusion | AID 485298, 2010 | 320,000 tested, 0.23% active | Potency, µM (series often up to 46.1 µM), without a hit: at the top dose growth rescue (activation), actives largely listed as activators | S. cerevisiae fusion-defective mutant growth rescue, CellTiterGlo 48 h; note: % of control where 0% means no effect; nearly all actives have a fitted effect of over 45% in size
#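 S. cerevisiae fusion-defective temperature-sensitive mutants (e.g. fzo1-1, mgm1-5) grown 48 h at 37C in YPEG (ethanol/glycerol non-fermentable) medium with 23 nl compound per well; growth rescue read as CellTiterGlo luminescence.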
# * marks the source's active call; other numbers are inactive results; ? = inconclusive; . = no result given; [ ] = another dose, or the depositor's remark. Sampled rows, rich in hits. Any-hit rate of the full collection: about 5.5%. Unless noted, calls come from the whole dose curve; as a rule, active = well fitted curve in the direction sought with a large enough effect; inconclusive = small, poorly fitted or top-dose-only effect, or another doubt; inactive = no such curve, though single readings can be large; an effect the other way counts as inactive or inconclusive. Potency is the fitted concentration of half-maximal effect.
SMILES,VP16 counter,RORg inh,Integrin act MD,uPA generation,BCR signal inh,Mito fusion yeast
O=C(C1CC1)N(Cc1nc2ccccc2c(=O)[nH]1)Cc1cccs1,-0.6%,?,0.2%,-1.6%,-7.2%,-0.7%
Cc1c(Cn2ccnc2)c2ccccc2n1CCC(=O)O,3.3%,-3.6%,.,.,.,.
FC(F)(F)c1ccc(CN2C[C@@H]3C(c4ccc(C(F)(F)F)cc4)C4(c5ccccc5)CC3(C4)[C@H]2c2ccccc2)cc1 (stereo not given in full),7.1%,-21.4%,.,.,.,.
COc1ccc2[nH]c(-c3cccc(F)c3)cc(=O)c2c1,12.0%[96.6 µM],8.4%[96.6 µM],-7.8%,0.355µM*,?,-4.7%
COc1ccc(C)cc1N(CC(=O)NCCSCc1cccc(Cl)c1)S(C)(=O)=O,-5.0%,27.8%,-8.9%,-3.0%,-2.7%,1.5%
NC(=S)N/N=C/C=C/c1ccccc1,?,2µM*,-15.6%,-6.2%,?,-7.7%
CCOC(=O)c1cc(-c2cccs2)nc2c1c(C)nn2-c1ccccn1,7.08µM*,1.78µM*,?,5.8%,11.1%,1.9%
CC(C)COC(=O)NCC12C=CC(O1)C1C(=O)N(c3ccc(Cl)cc3)C(=O)C12 (stereo not given),20µM*,3.98µM*,-36.6%,6.3%,3.5%,12.6%
CC[C@@]1(O)CC2CN(CCc3c([nH]c4ccccc34)[C@](C(=O)OC)(c3cc4c(cc3OC)N(C)C3[C@@](O)(C(=O)OC)C(OC(C)=O)[C@]5(CC)C=CCN6CC[C@@]43C65)C2)C1 (stereo not given in full),-7.0%,24.0%,.,.,.,.
Cc1ccc(NC(=O)CN(C)C(=O)COc2ccc(Br)cc2)cc1,.,.,-0.4%,.,.,.
CN(CCc1ccccc1)C(=O)c1cccc(NC(=O)Cc2cccc(NC(=O)C3CCN(C(=O)C4CCC4)CC3)c2)c1,.,.,-3.0%,3.1%,.,.
O=C(NC1CCCC1)c1cc(COc2ccc3ncccc3c2)on1,5.01µM*,?,-68.7%,-29.4%,-13.1%,-4.8%
O=C(CCS(=O)(=O)c1ccc(F)cc1)Nc1nnc(-c2cccs2)o1,.,.,-44.1%,10µM*,-3.1%,7.5%
CCC(C)(Oc1ccc(C2(c3ccc(OC(C)(CC)C(=O)O)cc3)CCCCC2)cc1)C(=O)O (stereo not given),-1.8%,-23.7%,.,.,.,.
CCC(c1nnc(SCC(=O)Nc2nnc(-c3ccccc3)o2)o1)N(C)C (stereo not given),?,12.6µM*,9.9%,3.5%,-0.3%,-8.7%
COc1ccc(Cn2c(-c3ccc(OC)cc3)n[nH]c2=S)cc1,-27.1%,7.94µM*,15.2%,3.2%,-0.1%,-10.1%
O=P1(O)OP(=O)(O)OP(=O)(O)O1.[Al],-4.0%,11.5%,.,.,.,.
CCCCCCCC(=O)N/N=C(\C)c1ccc(N)cc1,-14.8%,19.3%,.,.,-13.1%,-1.7%
O=C(NC(=S)Nc1ccc(F)c([N+](=O)[O-])c1)c1ccccc1F,-1.2%,?,-27.4%,-8.0%,?,9.5%
CC(C)OC(=O)C1=C2SCC(=O)N2C(N)=C(C#N)C1,-7.2%,12.6µM*,4.9%,3.9%,-0.2%,1.1%
COc1ccc(NC(=O)N(C)C[C@H]2Oc3c(NC(=O)C4CCCCC4)cccc3C(=O)N([C@H](C)CO)C[C@@H]2C)cc1,.,.,-19.3%,1.2%,?,.
CCc1c(C)nc2cc(-c3cc(OC)cc(OC)c3)nn2c1N1CCCC1,12.6µM*,7.08µM*,12.3%,20.2%,-7.7%,?
CC(C)C[C@H](NC(=O)c1nc[nH]c1C(=O)NCc1ccccc1)C(=O)OC(C)(C)C,10µM*,4.47µM*,-13.5%,-9.7%,?,16.6%
S=C(NCc1ccc(Cl)cc1Cl)Nc1ccccc1,6.31µM*,7.08µM*,-9.4%,12.0%,6.8%,8.3%
CN1CCN(CCn2c(=S)[nH]c3ccccc3c2=O)CC1,4.8%,-8.5%,?,3.3%,3.8%,1.0%
SMILES,VP16 counter,RORg inh,Integrin act MD,uPA generation,BCR signal inh,Mito fusion yeast
Cc1cccc(-n2ncc3c(Nc4ccc(Oc5ccc(Cl)cc5)cc4)ncnc32)c1,.,.,.,.,9.8%,.
O=[N+]([O-])c1cc(CN2CCN(c3ccccc3)CC2)c(O)c2ncccc12,-86.8%,0.112µM*,12.2%,-15.4%,?,-8.2%
O=C(Nc1nc2ccccc2s1)NC1CCCCC1,-46.3%,12.6µM*,24.4%,7.94µM*,?,13.6%
O=c1c2nccnc2[nH]c(=S)n1Cc1ccccc1,-22.2%,?,23.8%,-4.6%,0.8%,2.5%
CCC(SC1=NCCS1)C(=O)Nc1nnc(-c2ccccc2OC)s1 (stereo not given),15.8µM*,6.31µM*,28.3%,-3.3%,2.4%,-2.2%
COc1cccc(NC(=S)NNC(=O)Cn2nc(C(F)F)cc2C(F)F)c1,?,1.12µM*,31.8%,-4.4%,3.3%,-0.3%
Cc1onc(-c2cccc(Cl)c2Cl)c1C(=O)O/N=C(\N)c1ccc([N+](=O)[O-])o1,-5.1%,-4.5%,-50.5%,4.3%,1.7%,-1.2%
Cc1nnc(NC(=O)c2ccc3ccccc3c2)o1,0.316µM*,0.112µM*,-21.4%,-5.6%,?,3.4%
COc1ccccc1-c1cnnc(N/N=C/c2ccc(-c3cccc(Br)c3)o2)n1,2µM*,1µM*,19.3%,.,0.7%,10.7%
COCCn1c(=S)[nH]c2ncccc2c1=O,-19.9%,-22.3%,-13.9%,-4.8%,-2.4%,-3.5%
CN(Cc1ccco1)C(=O)Cn1nc(-c2ccc(Cl)cc2)ccc1=O,-1.4%,27.9%,27.9%,-21.2%,0.4%,2.7%
COc1ccc(C(=O)NC(=S)N2CC(C)OC(C)C2)cc1 (stereo not given),6.31µM*,5.62µM*,17.2%,1.9%,-2.6%,14.8%
CCCn1c(-c2ccc(F)cc2)n[nH]c1=S,1.3%,?,14.4%[7.66 µM],-1.3%,?,?
COc1ccc(C(=O)O/N=C(\N)c2cccc(C)c2)cc1OC,?,1µM*,10µM*,?,?,?
COc1ccc(NS(=O)(=O)c2cccc(C(=O)NCc3ccccn3)c2)cc1,.,.,-5.6%,-8.2%,0.6%,-1.5%
Cc1ccc(C(=O)Nc2ccc(N3CCN(C(=O)c4ccco4)CC3)cc2)cc1,-14.6%,10.9%,0.6%,0.0%,-1.1%,-7.7%
CN(C)c1nc(N)c([N+](=O)[O-])c(NCC2CCCO2)n1 (stereo not given),3.8%,-4.9%,-5.1%,-11.8%,0.0%,-11.1%
COCCN(C(=S)Nc1c(C)cccc1C)C(C)c1cccs1 (stereo not given),?,?,-39.4%,-19.3%,-7.8%,7.0%
COc1ccccc1Nc1c2c(nc3ccccc13)CCC2,-0.3%,1.8%,-29.0%,-17.9%,-7.1%,-10.9%
